Test results taken from PubChem BioAssay AID1159580 (chemical genetic matrix, 2015).
Where “and” joins values, the source holds several entries; their conditions need not be identical. Equal entries are not always repeated. Among all 5,500 compounds or so, about 2,000 (36%) were called active. Not shown: some 18% with an inconclusive outcome. Cut-off read from the data, not from the text of the source: active = normalized growth mostly below about 0.91 (no sharp cut-off); inconclusive = no clear call, values can overlap the other calls; inactive = mostly above about 0.92. Some of the results follow.

Assay: chemical genetic growth profiling, strain panel (AID 1159580);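 note: tested at 20 µM; growth read once vehicle control cultures reached saturation at 30 °C; 1 = growth at the plate median or of vehicle wells; lower values mean less growth of the strain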
Settings: S. cerevisiae deletion strains, growth OD

Measured: normalized growth

N=c1ccn2c(n1)O[C@@H]1C2O[C@H](CO)[C@H]1O (stereo not given in full)
inactive: locus YAL021C, strain ccr4, stronger effect = lower value 1.02 | locus YAL026C, strain drs2, stronger effect = lower value 0.981 | locus YAL030W, strain snc1, stronger effect = lower value 0.987 | locus YBL061C, strain skt5, stronger effect = lower value 0.985 | locus YBR009C, strain hhf1, stronger effect = lower value 0.965 | locus YBR021W, strain FUR4, stronger effect = lower value 1.01 | locus YBR023C, strain chs3, stronger effect = lower value 0.99 | locus YBR171W, strain sec66, stronger effect = lower value 0.988 | locus YBR229C, strain ROT2, stronger effect = lower value 1 | locus YBR231C, strain swc5, stronger effect = lower value 0.98 | locus YBR279W, strain paf1, stronger effect = lower value 0.992 | locus YCL011C, strain gbp2, stronger effect = lower value 0.984 | locus YCL016C, strain dcc1, stronger effect = lower value 0.983 | locus YCL029C, strain bik1, stronger effect = lower value 1.01 | locus YCL061C, strain MRC1, stronger effect = lower value 0.988 | locus YCL069W, strain vba3, stronger effect = lower value 0.991 | locus YCR088W, strain abp1, stronger effect = lower value 0.993 | locus YDL005C, strain med2, stronger effect = lower value 0.992 | locus YDL035C, strain GPR1, stronger effect = lower value 1.01 | locus YDL040C, strain nat1, stronger effect = lower value 0.979 | locus YDL074C, strain BRE1, stronger effect = lower value 1.02 | locus YDL101C, strain DUN1, stronger effect = lower value 1.01 | locus YDL185W, strain tfp1, stronger effect = lower value 1.01 | locus YDL192W, strain arf1, stronger effect = lower value 1.01 | locus YDR001C, strain nth1, stronger effect = lower value 0.982 | locus YDR069C, strain doa4, stronger effect = lower value 0.962 | locus YDR101C, strain arx1, stronger effect = lower value 0.987 | locus YDR137W, strain rgp1, stronger effect = lower value 0.982 | locus YDR159W, strain sac3, stronger effect = lower value 0.939 | locus YDR162C, strain NBP2, stronger effect = lower value 1.01 | locus YDR195W, strain ref2 0.91 | locus YDR297W, strain sur2, stronger effect = lower value 0.996 | locus YDR318W, strain mcm21, stronger effect = lower value 1 | locus YDR334W, strain swr1, stronger effect = lower value 0.985 | locus YDR335W, strain msn5, stronger effect = lower value 0.979 | locus YDR388W, stronger effect = lower value 1.01 | locus YDR392W, strain spt3, stronger effect = lower value 0.83 | locus YDR502C, strain sam2, stronger effect = lower value 1.03 | locus YEL003W, strain gim4, stronger effect = lower value 0.984 | locus YEL037C, strain rad23, stronger effect = lower value 0.991 | locus YEL061C, strain CIN8 (second series), stronger effect = lower value 0.984 | locus YEL061C, strain CIN8, stronger effect = lower value 1.01 | locus YER015W, strain faa2, stronger effect = lower value 0.985 | locus YER016W, strain bim1, stronger effect = lower value 0.982 | locus YER110C, stronger effect = lower value 1.01 | locus YER111C, strain swi4, stronger effect = lower value 0.974 | locus YER155C, strain BEM2 (second series), stronger effect = lower value 0.949 | locus YER155C, strain BEM2, stronger effect = lower value 1 | locus YER167W, strain BCK2, stronger effect = lower value 1.01 | locus YFR010W, strain ubp6, stronger effect = lower value 0.975 | locus YGL078C, strain dbp3, stronger effect = lower value 1.01 | locus YGL086W, strain mad1, stronger effect = lower value 1.01 | locus YGL167C, strain pmr1, stronger effect = lower value 0.984 | locus YGL173C, strain kem1, stronger effect = lower value 0.981 | locus YGL227W, strain vid30, stronger effect = lower value 0.984 | locus YGL240W, strain doc1, stronger effect = lower value 0.959 | locus YGL248W, strain PDE1, stronger effect = lower value 1.01 | locus YGL253W, strain hxk2, stronger effect = lower value 0.981 | locus YGR078C, strain PAC10, stronger effect = lower value 1.01 | locus YGR135W, strain pre9, stronger effect = lower value 1.03 | locus YGR252W, strain gcn5, stronger effect = lower value 0.988 | locus YHR013C, strain ard1, stronger effect = lower value 0.939 | locus YHR027C, strain rpn1, stronger effect = lower value 0.989 | locus YHR030C, strain SLT2, stronger effect = lower value 1.01 and 0.988 | locus YHR079C, strain IRE1 (second series), stronger effect = lower value 1 | locus YHR079C, strain IRE1, stronger effect = lower value 0.985 | locus YHR094C, strain hxt1, stronger effect = lower value 1.01 | locus YHR129C, strain ARP1, stronger effect = lower value 0.997 | locus YHR142W, strain chs7, stronger effect = lower value 1.04 | locus YHR200W, strain rpn10, stronger effect = lower value 1.01 | locus YIL066C, strain RNR3, stronger effect = lower value 1.01 | locus YIL073C, strain SPO22, stronger effect = lower value 1.04 | locus YIL125W, strain kgd1, stronger effect = lower value 1 | locus YIR030C, strain dcg1, stronger effect = lower value 1.02 | locus YJL092W, strain hpr5, stronger effect = lower value 0.982 | locus YJL095W, strain BCK1 (second series), stronger effect = lower value 0.99 | locus YJL095W, strain BCK1, stronger effect = lower value 1.04 and 0.994 | locus YJL115W, strain asf1, stronger effect = lower value 1 | locus YJL129C, strain trk1, stronger effect = lower value 0.999 | locus YJL134W, strain LCB3, stronger effect = lower value 1.01 | locus YJL154C, strain vps35, stronger effect = lower value 0.988 | locus YJL164C, strain tpk1, stronger effect = lower value 1.01 | locus YJL166W, strain qcr8, stronger effect = lower value 0.99 | locus YJL168C, strain set2, stronger effect = lower value 1.01 | locus YJL187C, strain SWE1 (second series), stronger effect = lower value 1.02 | locus YJL187C, strain SWE1, stronger effect = lower value 0.984 | locus YJR043C, strain POL32, stronger effect = lower value 1.01 | locus YJR066W, strain TOR1, stronger effect = lower value 0.908 | locus YKL009W, strain mrt4, stronger effect = lower value 1.02 | locus YKL068W, stronger effect = lower value 1.01 | locus YKL085W, strain MDH1 (second series), stronger effect = lower value 1.02 | locus YKL085W, strain MDH1, stronger effect = lower value 1.02 | locus YKL160W, strain elf1, stronger effect = lower value 1.02 | locus YKL190W, strain CNB1, stronger effect = lower value 1.01 | locus YKR001C, strain vps1, stronger effect = lower value 1 | locus YKR026C, strain gcn3, stronger effect = lower value 0.989 | locus YKR091W, strain srl3, stronger effect = lower value 0.99 | locus YLL001W, strain dnm1, stronger effect = lower value 0.982 | locus YLL026W, stronger effect = lower value 0.987 | locus YLL041C, strain sdh2, stronger effect = lower value 0.992 | locus YLR027C, strain aat2, stronger effect = lower value 0.985 | locus YLR039C, strain RIC1, stronger effect = lower value 1 | locus YLR058C, strain SHM2, stronger effect = lower value 1.01 | locus YLR102C, strain apc9, stronger effect = lower value 1.01 | locus YLR113W, strain HOG1, stronger effect = lower value 0.989 | locus YLR221C, strain rsa3, stronger effect = lower value 1.01 | locus YLR258W, strain gsy2, stronger effect = lower value 0.984 | locus YLR262C, strain YPT6 (second series), stronger effect = lower value 1.01 | locus YLR262C, strain YPT6, stronger effect = lower value 1.02 | locus YLR268W, strain sec22, stronger effect = lower value 1 | locus YLR320W, strain mms22, stronger effect = lower value 0.971 | locus YLR330W, strain CHS5, stronger effect = lower value 1 | locus YLR342W, strain FKS1 (second series), stronger effect = lower value 1.01 | locus YLR342W, strain FKS1, stronger effect = lower value 0.985 | locus YLR357W, strain rsc2, stronger effect = lower value 0.95 | locus YLR370C, strain arc18, stronger effect = lower value 0.991 | locus YLR371W, strain rom2, stronger effect = lower value 1.01 | locus YLR384C, strain iki3, stronger effect = lower value 0.997 | locus YLR418C, strain cdc73, stronger effect = lower value 1.01 | locus YML016C, strain PPZ1, stronger effect = lower value 1.01 | locus YML032C, strain rad52, stronger effect = lower value 1 | locus YML120C, strain ndi1, stronger effect = lower value 1.01 | locus YML124C, strain tub3, stronger effect = lower value 1.01 | locus YMR058W, strain fet3, stronger effect = lower value 0.992 | locus YMR078C, strain ctf18, stronger effect = lower value 1.01 | locus YMR125W, strain sto1, stronger effect = lower value 0.951 | locus YMR129W, stronger effect = lower value 0.997 | locus YMR205C, strain PFK2, stronger effect = lower value 0.957 | locus YMR223W, strain ubp8, stronger effect = lower value 1.02 | locus YMR231W, strain pep5, stronger effect = lower value 0.991 | locus YMR307W, strain GAS1, stronger effect = lower value 1.02 | locus YNL067W, strain RPL9B, stronger effect = lower value 1.03 | locus YNL071W, strain lat1, stronger effect = lower value 0.994 | locus YNL153C, strain GIM3, stronger effect = lower value 1.02 | locus YNL183C, strain NPR1, stronger effect = lower value 0.941 | locus YNL209W, strain ssb2, stronger effect = lower value 1 | locus YNL233W, strain BNI4, stronger effect = lower value 1.01 | locus YNL248C, strain rpa49, stronger effect = lower value 1.01 | locus YNL250W, strain rad50, stronger effect = lower value 1 | locus YNL271C, strain bni1, stronger effect = lower value 1.02 | locus YNL298W, strain CLA4, stronger effect = lower value 1.01 | locus YNL307C, strain MCK1, stronger effect = lower value 1.01 | locus YNL322C, strain KRE1 (second series), stronger effect = lower value 1 | locus YNR049C, strain mso1, stronger effect = lower value 0.986 | locus YNR052C, strain pop2, stronger effect = lower value 1.02 | locus YOL006C, strain TOP1, stronger effect = lower value 1.09 | locus YOL012C, strain htz1 1.21 | locus YOL147C, strain pex11, stronger effect = lower value 1.01 | locus YOR001W, strain rrp6, stronger effect = lower value 1.01 | locus YOR061W, strain CKA2, stronger effect = lower value 1.01 | locus YOR069W, strain VPS5, stronger effect = lower value 1.01 | locus YOR070C, strain gyp1, stronger effect = lower value 0.995 | locus YOR080W, strain dia2, stronger effect = lower value 0.965 | locus YOR083W, strain WHI5, stronger effect = lower value 1.03 | locus YOR106W, strain vam3, stronger effect = lower value 1.02 | locus YOR136W, strain idh2, stronger effect = lower value 1.01 | locus YOR144C, strain elg1, stronger effect = lower value 1 | locus YOR184W, strain ser1, stronger effect = lower value 1.01 | locus YOR231W, strain MKK1, stronger effect = lower value 0.999 | locus YOR265W, strain rbl2, stronger effect = lower value 0.99 | locus YOR270C, strain vph1, stronger effect = lower value 0.983 | locus YOR290C, strain snf2, stronger effect = lower value 0.974 | locus YOR316C, strain cot1, stronger effect = lower value 1.02 | locus YPL051W, strain arl3, stronger effect = lower value 1 | locus YPL055C, strain LGE1, stronger effect = lower value 1.02 | locus YPL078C, strain atp4, stronger effect = lower value 1.01 | locus YPL106C, strain sse1, stronger effect = lower value 0.979 | locus YPL240C, strain hsp82, stronger effect = lower value 0.993 | locus YPL241C, strain CIN2, stronger effect = lower value 1.02 | locus YPL256C, strain CLN2, stronger effect = lower value 1.04 | locus YPR119W, strain clb2, stronger effect = lower value 1 | locus YPR141C, strain kar3, stronger effect = lower value 1.01 | locus YPR163C, strain tif3, stronger effect = lower value 1.01 | locus YPR167C, strain met16, stronger effect = lower value 1 | strain wtn01, stronger effect = lower value 1
